Among the data in PubChem BioAssay (NCI) are growth values, retold here.

The panel holds about 83,000 compounds, 20% with a hit somewhere; the sample as a whole holds those more often.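 Step 1: grow cells in 96-well plates. Step 2: add test compound at a single concentration. Step 3: incubate 48 h. Step 4: record percent growth.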 Unmarked numbers belong to inactive results. Activity calls are given as the source filed them. The calls were made as follows: active = growth percent below 10; inactive = the rest.

Common to all, as to experiment: NCI-60 one-dose screen, 48 h (100 = growth as untreated, 0 = no growth, -100 = all killed)
Experiment [1] deals with HCT-15 colon. Conditions: 10 µM unless noted.
Experiment [2] deals with HT29 colon. Particulars: 10 µM unless noted.
The subject of experiment [3] is SNB-75 CNS. Particulars: 10 µM unless noted.
Experiment [4] deals with SNB-19 CNS. Particulars: 10 µM unless noted.
The subject of experiment [5] is PC-3 prostate. Particulars: 10 µM unless noted.
For experiment [6], the system named is SK-MEL-5 melanoma. Particulars: 10 µM unless noted.
Experiment [7] deals with UACC-62 melanoma. Conditions: 10 µM unless noted.
The subject of experiment [8] is SK-MEL-28 melanoma. Conditions: 10 µM unless noted.
Experiment [9] deals with SK-MEL-2 melanoma. Conditions: 10 µM unless noted.
Experiment [10] concerns EKVX NSCLC. Conditions: 10 µM unless noted.
Experiment [11] concerns SN12C renal. Particulars: 10 µM unless noted.
Experiment [12] has as its system UO-31 renal. Conditions: 10 µM unless noted.
The test system of experiment [13] is TK-10 renal. Particulars: 10 µM unless noted.
Experiment [14] relates to ACHN renal. Particulars: 10 µM unless noted.
The subject of experiment [15] is CAKI-1 renal. Particulars: 10 µM unless noted.
Experiment [16] relates to A498 renal. Particulars: 10 µM unless noted.
Experiment [17] deals with CCRF-CEM leukemia. Conditions: 10 µM unless noted.
For experiment [18], the system named is MOLT-4 leukemia. Conditions: 10 µM unless noted.
Experiment [19] relates to LOX IMVI melanoma. Particulars: 10 µM.
The test system of experiment [20] is U251 CNS. Conditions: 10 µM unless noted.

Consider `O=C(/C=C/c1ccc(-c2ccccc2)cc1)c1nc2ccccc2n1Cc1ccc(Br)cc1`, for which the growth is 37.3% in experiment [1]; 41.6% in [2]; 56.8% in [3]; 57.8% in experiment [4]; 48.2% in [5]; 72.2% in experiment [6]. Further, the growth in experiment [7] is 50.2%; in experiment [8], 58.5%; in experiment [9], 65.8%; in experiment [10], 52.3%; in experiment [11], 77.2%; in experiment [12], 46.3%. The growth in experiment [13] is 35.3%; in experiment [14], 32.7%; in [15] it was 50.4%; in [16] it was 104%; in [17], 11.1%; in experiment [18], -14.4% (active).

As to `CCOc1ccc(-c2c(C#N)c(-c3ccc(Cl)cc3)nc3n[nH]c(-c4ccc(Cl)cc4)c23)cc1OC`, the growth in experiment [1] was 19.6%; in [2], 34.2%; in experiment [3] it was 58.5%; in experiment [4] it was 77%; in experiment [5] it was 28%; in experiment [6] it was 28.2%. Further, the growth in experiment [7] is 68.5%; in experiment [8], 60.2%; in experiment [9], 64%; in experiment [10] it was 26.6%; in experiment [11], 69.2%; in experiment [12], 33.2%. Further, the growth is 90% in [13]; 53.4% in experiment [14]; 53.1% in [15]; 114% in experiment [16]; 33.7% in [17]; -3.16% (active) in experiment [18].

Take `CCOC(=O)C1=C(N)N(c2ccccc2)C2=C(C(=O)CC(C)(C)C2)C1c1ccc(Cl)cc1Cl` (stereo not drawn): the growth was 14% in [1]; 35% in [2]; 41.2% in experiment [3]; 28.1% in experiment [4]; 9.99% (active) in experiment [5]; -1.66% (active) in [6]. For the same compound, the growth in experiment [7] was 27.2%; in experiment [8], 51.3%; in experiment [9], -12.3% (active); in experiment [10] it was 18.8%; in experiment [11], 20.6%; in experiment [12] it was 16.8%. Further, the growth in [13] is 36.6%; in experiment [14], 17.1%; in experiment [15] it was 23.1%; in experiment [16], 46.8%; in experiment [17] it was 19.3%; in experiment [18] it was 7.23% (active).

As to `Cn1cc(-c2cc(N)n3nc(-c4cn(C)c5ccccc45)cc3n2)c2cc(Br)ccc21`, the growth in experiment [1] is -79.1% (active); in experiment [2], -65.1% (active); in [3] it was -35.7% (active); in experiment [4] it was 7.16% (active); in experiment [5], -34% (active); in [6] it was -63.5% (active). For the same compound, the growth in experiment [7] is -59.7% (active); in [19], -85.3% (active); in experiment [8] it was -86.4% (active); in experiment [9], -84.5% (active); in experiment [10], -22.1% (active); in experiment [11] it was -43.9% (active). The growth is -84.2% (active) in experiment [12]; -27.8% (active) in [13]; -31.7% (active) in [14]; -75.3% (active) in [15]; -26.3% (active) in experiment [16]; -4.52% (active) in [17]. Further, the growth in experiment [18] is -0.0957% (active).

Regarding `Cc1cc2nc3c([nH]c2cc1C)c1ccc(=O)cc1n3CCN(C)C`, the growth is 19.3% in [1]; 23.4% in experiment [2]; 63.2% in experiment [3]; 38.2% in [4]; 40% in [20]; 41.5% in experiment [6]. The growth in [7] was 65.8%; in experiment [8], 51.4%; in [9], 73.4%; in experiment [10], 76.7%; in experiment [12], 12.5%; in experiment [13], 105%. Also, the growth in experiment [14] is 20.4%; in experiment [15] it was 19.9%; in experiment [16], 111%; in [18] it was 5.98% (active).

With `O=C(c1ccccc1)c1ccc2nc(-c3cccc(Cl)c3)[nH]c2c1`, the growth was 108% in experiment [1]; 110% in experiment [2]; 99.2% in experiment [3]; 103% in experiment [4]; 99.6% in experiment [5]; 99.5% in experiment [6]. The growth in experiment [7] was 98%; in experiment [19] it was 95.4%; in experiment [8] it was 104%; in experiment [9], 106%; in experiment [10] it was 105%; in experiment [11], 99.5%. For the same compound, the growth is 95.4% in experiment [12]; 95.9% in experiment [13]; 100% in experiment [14]; 106% in [15]; 114% in [16]; 113% in experiment [17]. For the same compound, in experiment [18], the growth is 103%.

Take `C=C1CCC2C3(C)COC(c4ccc(F)cc4)OC3CCC2(C)C1CC(O)C1=CCOC1=O` (stereo not drawn): the growth was 1.99% (active) in [1]; 27.8% in [2]; 60.4% in experiment [3]; 76.4% in [4]; 37.6% in experiment [5]; 21.9% in [6]. For the same compound, the growth was 47.9% in [7]; 41.4% in [8]; 19.9% in [9]; 62.6% in [10]; 32.1% in experiment [11]; 43.2% in experiment [12]. The growth is 96.6% in experiment [13]; 30.2% in [14]; 53.3% in experiment [15]; 118% in [16]; 21.4% in [17]; 22.5% in experiment [18].

For `COc1cc(OC)cc(-c2cc3ccc(N(C)C)cc3c(=O)[nH]2)c1`, the growth was 18.9% in experiment [1]; 12.4% in experiment [2]; 57.3% in [3]; 35.5% in experiment [4]; 35.7% in experiment [5]; 51.8% in experiment [7]. In addition, the growth in experiment [19] was 23%; in experiment [8], 61.3%; in [9], 33.6%; in [10], 47%; in [11], 36.7%; in experiment [12] it was 52.4%. The growth in experiment [13] was 79.1%; in [14], 31.2%; in [15] it was 34.2%; in experiment [16] it was 121%; in experiment [17] it was 15.5%.
